# Results as given in the antibiotic and cytotoxicity screens of Wong et al. (2023).
# Out of some 39,000 compounds screened, about 3,300 (8.5%) were called active. The sample holds actives, similar compounds and a random draw of the others, so the mix is not that of the screen.
# System: HepG2
# Assay: cytotoxicity call (relative viability < 0.9)
# Details: 10 µM
row,SMILES,cytotoxicity call
1,C[C@H]1CN([C@@H](C)CO)C(=O)c2cccc(NC(=O)c3ccncc3)c2O[C@@H]1CN(C)Cc1ccc(C(=O)O)cc1,inactive
2,C[C@H](CO)N1C[C@H](C)[C@@H](CN(C)CC2CCCCC2)Oc2ccc(NS(=O)(=O)c3cn(C)cn3)cc2C1=O,inactive
3,C[C@H]1CN([C@@H](C)CO)C(=O)CCCn2cc(nn2)CO[C@@H]1CN(C)Cc1ccc(C(=O)Nc2ccccc2N)cc1,inactive
4,C[C@@H]1CCCCO[C@H](CN(C)Cc2ccc(Cl)c(Cl)c2)[C@@H](C)CN([C@@H](C)CO)C(=O)c2cc(NC(=O)C3CCCCC3)ccc2O1,active
5,C[C@@H]1CCCCO[C@@H](CN(C)Cc2ccccc2)[C@@H](C)CN([C@H](C)CO)C(=O)c2cc(NC(=O)Nc3ccc(F)cc3)ccc2O1,inactive
6,Cc1noc(C)c1NC(=O)N(C)C[C@H]1Oc2c(NS(=O)(=O)c3c(C)noc3C)cccc2C(=O)N([C@@H](C)CO)C[C@H]1C,inactive
7,O=C(C[C@@H]1C[C@H]2c3cc(NC(=O)c4ccc5c(c4)OCO5)ccc3O[C@H]2[C@H](CO)O1)NCCN1CCCCC1,inactive
8,C[C@H]1CCCCO[C@H](CN(C)C(=O)Nc2cccc3ccccc23)[C@@H](C)CN([C@@H](C)CO)C(=O)c2cc(NS(=O)(=O)c3ccc(F)cc3)ccc2O1,active
9,C[C@@H]1CN([C@H](C)CO)C(=O)c2cc(NC(=O)C3CCCCC3)ccc2O[C@H]1CN(C)C(=O)Nc1cccc2ccccc12,inactive
10,Cc1nc(-c2ccc(OCC(C)C)c(C#N)c2)sc1C(=O)O,active
11,CO[C@@H](CN(C)S(=O)(=O)c1cn(C)cn1)[C@@H](C)CN(C(=O)Nc1ccc(C(F)(F)F)cc1)[C@@H](C)CO,inactive
12,COc1ccc(-c2cnc3c(c2)C(=O)N([C@@H](C)CO)C[C@@H](C)[C@H](CN(C)C(=O)C2CCOCC2)O3)cc1,inactive
13,CCOC(=O)CSc1nc(=O)cc(C)[nH]1,inactive
14,C[C@@H]1CCCCO[C@H](CN(C)C(=O)NC2CCCCC2)[C@H](C)CN([C@H](C)CO)C(=O)c2cc(NC(=O)NC3CCCCC3)ccc2O1,active
15,COc1ccc(CN(C)C[C@@H]2OCCCC[C@H](C)Oc3ccc(NC(=O)Nc4ccccc4)cc3C(=O)N([C@H](C)CO)C[C@H]2C)cc1,inactive
16,Cc1[nH]c2ccccc2c1C(=O)CSc1ccc(Cl)cc1,inactive
17,Cc1noc(C)c1S(=O)(=O)Nc1ccc2c(c1)C(=O)N([C@@H](C)CO)C[C@H](C)[C@@H](CN(C)C(=O)NC1CCCCC1)O2,inactive
18,C[C@H](CO)N1C[C@H](C)[C@@H](CN(C)Cc2ccc(Oc3ccccc3)cc2)Oc2ccc(NC(=O)CCCN(C)C)cc2CC1=O,inactive
19,C[C@H]1CN([C@@H](C)CO)C(=O)c2cc(C#CCc3ccccc3)cnc2O[C@H]1CN(C)C(=O)C1CCOCC1,inactive
20,CNC(=O)[C@H]1Cc2ccccc2N1C(=O)COC,inactive
